From the supplement of paper PMC7858590

test system: human monocyte-derived macrophages (polarized); assay: cell shape (eccentricity) Z-score vs DMSO control; higher = more elongated, M2-like morphology; settings: 5 µM; 24 h; macrophage state: M1-polarized (IFNg + TNFa), cytokines present during treatment
Procedure: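 Primary-screen hits were rescreened on polarized hMDMs with the differentiating cytokines (IL-4 + IL-13 or IFNg + TNFa) kept in the medium during treatment with compound at 5 uM for 24 h. The eccentricity Z-score vs DMSO wells is averaged over experiments.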

Row | SMILES | cell shape (Z-score)
1 | O=S(=O)(c1cccc2cnccc12)N1CCNCC1 | 3.08
2 | c1ccc2c(Oc3nc(Nc4ccc(N5CCOCC5)cc4)c4ncn(C5CCCCC5)c4n3)cccc2c1 | 9.34
3 | CCc1cnn2c(NCc3ccc[n+]([O-])c3)cc(N3CCCC[C@H]3CCO)nc12 | 8
4 | O=C(/C=C/c1cccc(S(=O)(=O)Nc2ccccc2)c1)NO | -3.19
5 | Cc1ccc(C(=O)Nc2ccc(S(=O)(=O)O)c3cc(S(=O)(=O)O)cc(S(=O)(=O)O)c23)cc1NC(=O)c1cccc(NC(=O)Nc2cccc(C(=O)Nc3cc(C(=O)Nc4ccc(S(=O)(=O)O)c5cc(S(=O)(=O)O)cc(S(=O)(=O)O)c45)ccc3C)c2)c1 | 6.07
6 | CS(=O)(=O)c1cccc(CNc2nc(Nc3ccc4c(c3)CCC(=O)N4)ncc2C(F)(F)F)c1 | -3.99
7 | O=S(=O)(c1cccc2cnccc12)N1CCCNCC1 | -0.217
8 | Oc1cccc(-c2nc(N3CCOCC3)c3oc4ncccc4c3n2)c1 | -3.07
9 | COc1cc2c(cc1-c1c(C)noc1C)ncc1[nH]c(=O)n([C@H](C)c3ccccn3)c12 | -12.4
10 | CC1=C(/C=C/C(C)=C/C=C/C(C)=C/C(=O)O)C(C)(C)CCC1 | 7.03
11 | c1cc(-c2cnn3cc(-c4ccc(OCCN5CCCCC5)cc4)cnc23)ccn1 | 1.96
12 | COc1cc2c(Oc3ccc4[nH]c(C)cc4c3F)ncnc2cc1OCCCN1CCCC1 | 12.3
13 | CNC(=O)c1cc(Oc2ccc(NC(=O)Nc3ccc(Cl)c(C(F)(F)F)c3)c(F)c2)ccn1 | 12.1
14 | CCCC(=O)Nc1ncnc2c1ncn2[C@@H]1O[C@@H]2COP(=O)(O)O[C@H]2[C@H]1OC(=O)CCC | 0.117
15 | Cn1cc(C2=C(c3cn(CCCSC(=N)N)c4ccccc34)C(=O)NC2=O)c2ccccc21 | 17.6
16 | CCN(CC)CCOc1ccc2c(c1)C(=O)c1cc(OCCN(CC)CC)ccc1-2 | -4.84
17 | NC(N)=NCCNS(=O)(=O)c1cccc2cnccc12 | -4.47
18 | Clc1ccc(C(Cn2ccnc2)OCc2ccsc2Cl)c(Cl)c1 (stereo unspecified) | -4.98

same assay, conditions: 5 µM; 24 h; macrophage state: M2-polarized (IL-4 + IL-13), cytokines present during treatment

Row | SMILES | cell shape (Z-score)
19 | CC(=O)OCC(=O)[C@@]1(O)[C@H](OC(C)=O)C[C@H]2[C@@H]3CCC4=CC(=O)C=C[C@]4(C)[C@@]3(F)[C@@H](O)C[C@@]21C | -9.46
20 | CC(C)CC1NC(=O)C(C)NC1=O (stereo unspecified) | -2.08
21 | Cc1oc(=O)oc1CN1CCN(c2cc3c(cc2F)c(=O)c(C(=O)O)c2n3C(C)S2)CC1 (stereo unspecified) | -6.14
22 | Cc1cc(C(C)(C)CC(C)(C)C)ccc1OCCOCC[N+](C)(C)Cc1ccccc1 | -3.9
23 | O=C(CCCc1ccc(-c2ccccc2F)cc1)Nc1ccc(O)cc1 | -9.79
24 | COc1ccc(/C=C/C(=O)O)cc1OC | 1.19
25 | C=C1C(=O)OC2CC3(C)CCC=C(CO)C3CC12 (stereo unspecified) | -5.59
26 | OCc1ccc(-c2ccc(-c3ccc(CO)s3)o2)s1 | -20.9
27 | CN(C)c1ccc(C(=C2C=CC(=[N+](C)C)C=C2)c2ccc(N(C)C)cc2)cc1 | -9.83
28 | OC1(c2ccc(Cl)c(C(F)(F)F)c2)CCN(CCCC(c2ccc(F)cc2)c2ccc(F)cc2)CC1 [Penfluridol] | -10.9
29 | O=C(O)CN1C(=O)c2cccc3cccc(c23)C1=O | 9.63
30 | CC(=O)N[C@@H](C(=O)O[C@H]1CCC(C)(C)[C@@H]2CCC3=C(COC3=O)[C@@]12C)C(C)C | -0.761
31 | O=C1c2ccccc2-c2nc3nonc3nc21 | -2.4
32 | C=C(NC(=O)C(=C)NC(=O)c1csc(C2=N[C@@H]3c4csc(n4)[C@H]4NC(=O)c5csc(n5)[C@H]([C@](C)(O)[C@@H](C)O)NC(=O)[C@H]5CSC(=N5)/C(=C/C)NC(=O)[C@H]([C@@H](C)O)NC(=O)c5csc(n5)[C@]3(CC2)NC(=O)[C@H](C)NC(=O)C(=C)NC(=O)[C@H](C)NC(=O)[C@H]([C@@H](C)CC)N[C@@H]2C=Cc3c([C@H](C)O)cc(nc3[C@H]2O)C(=O)O[C@@H]4C)n1)C(N)=O | -11
33 | COC(=O)C[C@@H]1C(C(=O)O)=CO[C@@H](O[C@@H]2O[C@H](CO)[C@@H](O)[C@H](O)[C@H]2O)/C1=C\COC(=O)/C=C/c1ccccc1 | -7.78
34 | CC(C)c1ccc(Cn2ccc3c4c(N)nc(NC5CC5)nc4ccc32)cc1 | -11
35 | COc1cc(C=O)cc2c1[nH]c1ccccc12 | -3.04
36 | O=C1c2ccc(Nc3ccc(F)cc3F)cc2CCc2ccc(OC[C@H](O)CO)cc21 | 2.03
